Assay results taken from PubChem BioAssay AID1159580 (chemical genetic matrix, 2015).
Hit rate of the full screen: of about 5,500 compounds, about 2,000 (36%) were called active. Another 18% or so got no clear call; they are omitted. No stated cut-off is given here; in the data, active means normalized growth mostly below about 0.91 (no sharp cut-off); inconclusive means no clear call, values can overlap the other calls; inactive means mostly above about 0.92. This is one part of the list.

Test: chemical genetic growth profiling, strain panel (AID 1159580);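 further: tested at 20 µM; growth read once vehicle control cultures reached saturation at 30 °C; 1 = growth at the plate median or of vehicle wells; lower values mean less growth of the strain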
Details: S. cerevisiae deletion strains, growth OD

Measured: normalized growth

COc1ccc([C@@H]2Sc3ccccc3N(CCN(C)C)C(=O)[C@@H]2OC(C)=O)cc1
inactive: locus YAL013W, strain DEP1, active compounds read low 0.989 | locus YAL040C, strain CLN3, active compounds read low 1.01 | locus YCL061C, strain MRC1 (second series), active compounds read low 0.988 | locus YDR150W, strain NUM1, active compounds read low 1.01 | locus YDR363W, strain ESC2, active compounds read low 0.951 | locus YER002W, strain NOP16, active compounds read low 1.02 | locus YGR078C, strain PAC10, active compounds read low 0.961 | locus YGR229C, strain SMI1, active compounds read low 0.971 | locus YJR075W, strain HOC1, active compounds read low 1 | locus YMR263W, strain SAP30, active compounds read low 0.993 | locus YMR307W, strain GAS1, active compounds read low 1 | locus YNL153C, strain GIM3, active compounds read low 1.01 | locus YNL175C, strain NOP13, active compounds read low 0.99 | locus YNL197C, strain WHI3, active compounds read low 1.1 | locus YNL224C, strain SQS1, active compounds read low 1.02 | locus YNL322C, strain KRE1, active compounds read low 0.967 | locus YOR083W, strain WHI5 (second series), active compounds read low 1.03 | locus YPL055C, strain LGE1, active compounds read low 0.955 | locus YPL241C, strain CIN2, active compounds read low 0.988
